Screening data: PubChem BioAssay, National Center for Advancing Translational Sciences (NCATS)
An excerpt weighted towards active compounds, which were near 9.8% of everything screened.
HPGD inh: blocks human HPGD enzyme activity | P15428 | purified HPGD, NADH fluorescence kinetic, PGE2 substrate | Potency, µM, for the others: at the top dose activity change, negative = inhibition, hits mostly inhibitors | 150,000 compounds, 4.3% hits | AID 894; further: potency means the concentration at half of the fitted maximal effect; on the % scale 0 is the no-effect control and ±100 the full control effect
Target sequence (P15428 whole entry, looked up): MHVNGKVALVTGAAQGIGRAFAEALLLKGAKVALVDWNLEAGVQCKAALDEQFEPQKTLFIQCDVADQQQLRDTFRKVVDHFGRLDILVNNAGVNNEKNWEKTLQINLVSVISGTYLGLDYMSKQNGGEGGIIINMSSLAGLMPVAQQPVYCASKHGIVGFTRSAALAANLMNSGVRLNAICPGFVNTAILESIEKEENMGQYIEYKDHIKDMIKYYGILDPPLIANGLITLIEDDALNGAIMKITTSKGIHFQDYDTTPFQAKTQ
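NADH formation kinetics: reaction with 30 uM PGE2 and 1 mM NAD+ (final), 20 nM enzyme, Tris-HCl pH 8 with Tween 20, after 15 min compound preincubation at room temperature. Fluorescence change, last versus first of five reads.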
CBFb-RUNX1 inh: CBF-beta/RUNX1 interaction disruption. AlphaScreen CBFb-His/RUNX1-biotin binding, biochemical. AID 1477. 230,000 tested, under 10 active. Potency, µM (doses to about 59.8 µM), for the others: top-dose activity, negative = inhibition, usual class: inhibitors; active means well fitted curve in the direction sought with a large enough effect; inconclusive means small, poorly fitted or top-dose-only effect, or another doubt; inactive means no such curve, though single readings can be large; an effect the other way counts as inactive or inconclusive; further: % of control where 0% means no effect
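Compounds were screened at multiple concentrations against a preformed CBF-beta(His)/RUNX1(biotin) complex (30 nM of each) for 15 min at room temperature, followed by 90 min with nickel and streptavidin beads and AlphaScreen reading.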
JMJD2E inh: JMJD2E (human) inhibition; JMJD2E catalytic domain, FDH-coupled NADH fluorescence (FDH is formaldehyde dehydrogenase); Potency, µM (titrated, usually from 57.1 µM), inactives show at the highest dose activity change, negative = inhibition, hits mostly inhibitors; 230,000 compounds, 1.6% hits; AID 2147;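 further: potency means the concentration at half of the fitted maximal effect; 0% = wells with enzyme and -100% = buffer wells without enzyme; nearly all actives have a fitted effect of over 50% in size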
HTT cytoprotect: cytoprotection in Huntington HTT-Q103 PC12 cell model | 230,000 compounds, 0.14% hits | Potency, µM (series often up to 56.4 µM), inactives show cytoprotection (ATP increase), most hits filed as activators | PC12 HTT-Q103 induced, cytoprotection, ATP luminescence, 40 h; active means well fitted curve in the direction sought with a large enough effect; inconclusive means small, poorly fitted or top-dose-only effect, or another doubt; inactive means no such curve, though single readings can be large; an effect the other way counts as inactive or inconclusive; further: potency means the concentration at half of the fitted maximal effect; % of control where 0% means no effect; nearly all actives have a fitted effect of over 45% in size
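Compounds were screened for protection of PC12 cells against cell death after tebufenozide induction (100 nM final) of mutant Huntingtin exon 1 (Q103) fused to GFP.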
HTT aggregate: mutant huntingtin aggregation inhibition. PC12 HttQ103-GFP aggregates, Acumen cytometry, 40 h. Potency, µM (series often up to 46.1 µM), inactives show at the highest dose activity change, negative = inhibition, most hits filed as inhibitors. 220,000 compounds, 1.1% hits. AID 1688; active means well fitted curve in the direction sought with a large enough effect; inconclusive means small, poorly fitted or top-dose-only effect, or another doubt; inactive means no such curve, though single readings can be large; an effect the other way counts as inactive or inconclusive; further: potency means the concentration at half of the fitted maximal effect; on the % scale 0 is the no-effect control and ±100 the full control effect; nearly all actives have a fitted effect of over 60% in size
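PC12 cells stably carrying ecdysone-inducible HTT exon 1 Q103–GFP were induced with tebufenozide (100 nM final) and treated with library compounds in titration. GFP aggregates in lysates were counted by laser scanning cytometry.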
ALDH1A1 inh: ALDH1A1 (human) enzyme inhibition. 220,000 compounds, 7.3% hits. AID 1030. Purified ALDH1A1, NADH fluorescence, propionaldehyde substrate. Potency, µM (doses to about 75.3 µM), inactives show at the highest dose activity, negative = inhibition, usual class: inhibitors. P00352;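 further: potency means the concentration at half of the fitted maximal effect; plate controls were no enzyme wells and a reference inhibitor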
Target sequence (P00352 whole entry, looked up): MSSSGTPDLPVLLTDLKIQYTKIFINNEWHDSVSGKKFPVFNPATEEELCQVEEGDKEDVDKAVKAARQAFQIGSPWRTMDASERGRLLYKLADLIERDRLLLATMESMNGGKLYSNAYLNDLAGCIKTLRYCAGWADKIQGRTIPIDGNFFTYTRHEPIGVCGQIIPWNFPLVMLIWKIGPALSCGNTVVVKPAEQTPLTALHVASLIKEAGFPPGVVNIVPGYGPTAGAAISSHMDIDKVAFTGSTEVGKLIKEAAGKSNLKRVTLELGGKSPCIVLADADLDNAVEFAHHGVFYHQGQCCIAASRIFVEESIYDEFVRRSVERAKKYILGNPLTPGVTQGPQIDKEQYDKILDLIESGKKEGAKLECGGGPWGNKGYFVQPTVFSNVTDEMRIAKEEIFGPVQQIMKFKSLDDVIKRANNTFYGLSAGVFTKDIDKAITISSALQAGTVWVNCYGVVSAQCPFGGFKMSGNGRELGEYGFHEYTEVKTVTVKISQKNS
Active calls of the source: *; ? = inconclusive; / = no result shown; [ ] = another dose, or the depositor's remark. Unless noted, the call rests on the fitted dose curve; in most records, active means well fitted inhibition curve with a large enough effect (not every such curve was filed as active); inconclusive means small, poorly fitted or top-dose-only effect, or another doubt; inactive means no such curve, though single readings can be large or run the other way.

SMILES	HPGD inh	CBFb-RUNX1 inh	JMJD2E inh	HTT cytoprotect	HTT aggregate	ALDH1A1 inh
CC(C)C[C@@H](CC(=O)N[C@@H](CCC(=O)O)CC(=O)O)NC(=O)[C@@H]1CCCC[C@H]1NC(=O)C[C@@H](NC(=O)C[C@H](Cc1ccccc1)NC(=O)[C@@H]1CCCC[C@H]1N)C(C)C	-5%	4%	1%	2%[1.9 µM]	/	13%
CC(=O)Nc1ccc(Nc2ccccc2)cc1	/	-2%	0%	6%[10 µM]	-15%[9.22 µM]	/
Cc1ccc2[nH]c(=O)c(CN(CCO)Cc3nnnn3CCc3ccccc3)cc2c1	2%	-2%	?	2%	-20%	?
Cc1cc(C)cc(N(CC(=O)NCc2cccnc2)S(C)(=O)=O)c1	-6%	8%	0%	1%[10 µM]	-4%	9%
O=C(N/N=C/c1cccc(F)c1)c1cc(-c2ccco2)nc2ccccc12	?	/	?	-68%	?	?
COc1cc(C(=O)NNC(=S)Nc2ccc(S(N)(=O)=O)cc2)cc(OC)c1OC	/	2%	0%	/	/	10µM*
CC(NC(=O)OCc1ccccc1)C(=O)Oc1cc2oc(=O)cc(-c3ccccc3)c2cc1Cl (centres undefined)	?	8%	?	-2%[10 µM]	8.9µM*	?
O=C(c1ccco1)N1CCN(C(=O)c2cc(-c3ccncc3)nc3ccc(Br)cc23)CC1	/	/	/	-4%	/	/
N#CC1=C2SCN(c3ccccc3)CN2C(=O)CC1c1c(Cl)cccc1Cl (centres undefined)	7.9µM*	-4%	8.9µM*	-23%	6%	3.2µM*
NC(=O)CC[C@@H]1NC(=O)[C@H](CO)NC(=O)c2cc([N+](=O)[O-])cc(I)c2NCC[C@@H](C(N)=O)NC(=O)[C@H](Cc2ccc(O)cc2)NC1=O	-10%	6%[2.36 µM]	?	/	1%	3.5µM*
O=c1[nH]c(-c2ccccc2F)nc2c1sc(=S)n2Cc1ccccc1	10µM*	1%	11%	38%[10 µM]	-23%	13%
CCN(CC)CCCNc1ncnc2ccccc12	/	7%	-5%	2%[10 µM]	13%[9.22 µM]	1%
Cc1ccccc1Nc1oc(-c2ccccc2)nc1-c1ccccc1	?	4%	?	?	/	?
Oc1ccccc1-c1nc(NCc2ccco2)c2ccccc2n1	-10%	3%	11%	-22%	-19%	-3%
Cc1onc(-c2ccccc2Cl)c1C(=O)OCN1C(=O)c2ccccc2C1=O	11µM*	11%	0%	-7%	-3%	-1%
Cn1nnnc1SCC(=O)Nc1c(Cl)cccc1Cl	22µM*	3%	-4%	0%	15%	-9%
c1ccc(CSc2n[nH]c(-c3ccco3)n2)cc1	13µM*	-8%	6%	-35%	-12%	-5%
COc1ncc2nc(-c3cccc(C#N)c3)c(=O)n(CCC#N)c2n1	?	/	/	-33%	/	?
Cc1nc(NC(=O)CSc2ccccc2N)sc1C	-19%	3%	2%	-29%[10 µM]	-29%	22µM*
COc1ccc(CC2(CO)CCN(CC3=Cc4cc(Cl)ccc4OC3)CC2)cc1	/	4%	-7%	-9%[10 µM]	10%[9.22 µM]	16%
CC(C)CC(NC(N)=O)C(=O)OCC(=O)Nc1ccc(OC(F)F)cc1 (centres undefined)	/	9%	11%	1%[10 µM]	20%	4%
O=C(CCC(=O)Nc1cccc(Cl)c1)N/N=C/c1cc([N+](=O)[O-])ccc1O	/	-25%	18µM*	-57%	-27%	-3%
CC(C)CCNc1nc(N)c([N+](=O)[O-])c(NCC2CCCO2)n1 (centres undefined)	-19%	-2%	-29%	27%[10 µM]	0%	11µM*
COCCCNC(=O)c1ccccc1SC	32µM*	11%	-1%	-24%	-10%	2%
CC(=O)NC1C(=O)N=C(SCC(=O)Nc2cccc(Cl)c2)NC1=O (centres undefined)	/	17%	1%	7%	11%	28µM*
SMILES	HPGD inh	CBFb-RUNX1 inh	JMJD2E inh	HTT cytoprotect	HTT aggregate	ALDH1A1 inh
CC(=O)c1sc(N2CCOCC2)nc1-c1ccccc1	/	3%	-6%	14%[10 µM]	7%	-9%
O=C(O)[C@H](Cc1ccccc1)NC(=O)N1CCN(c2ccc(F)cc2)CC1	/	4%	-1%	-1%[10 µM]	-9%[9.22 µM]	/
CCN1/C(=C/C=C/c2oc3ccc4ccccc4c3[n+]2CC)Oc2ccc3ccccc3c21	/	?	14µM*	-75%[10 µM]	0.89µM*	0%
Cn1c(SCc2ccccc2)nnc1-c1ccco1	/	-2%	3%	13%[10 µM]	-2%	4%
CC(C)CC(=O)O/N=C1\C(=O)N(Cc2ccc(Cl)cc2)c2ccc([N+](=O)[O-])cc21	14µM*	-8%	7%	-25%	?	?
CCCCN(C(=S)NC(=O)c1cc(OC)c(OC)c(OC)c1)c1c(N)n(Cc2ccccc2)c(=O)[nH]c1=O	-8%	2%	10%	25%[10 µM]	17%	-13%
C=C1c2ccccc2O[C@H](C(=O)OCC)[C@@H]1CCC(C)C (tested in a mixture with another compound)	-11%	2%[89.1 µM]	/	9%	/	32µM*
COCCSc1nnc(NC(=O)Cc2cccs2)s1	-21%	?	6%	13%[1.9 µM]	4%	1%
CC1=C(C(N)=O)C(c2cccs2)n2nc(-c3cccc(C)c3)nc2N1 (centres undefined)	0%	5%	-3%	0%	8%	3%
COC(=O)/C=C/C(=O)N1CCN(c2cccc(Cl)c2)CC1	-2%	6%	?	12%[10 µM]	?	10µM*
CC1CCCN(C2=C(NS(=O)(=O)c3ccc(Cl)cc3)C(=O)c3ccccc3C2=O)C1 (centres undefined)	-25%	-2%	-2%	-7%[10 µM]	2%	13µM*
CCOC(=O)N1CCN(c2ncnc3c2[nH]c2ccc(OC)cc23)CC1	?	1%	?	-14%	12%	?
Cc1ccc(NC(=O)NC2=NN(c3ccccc3)C(=O)/C2=C2/CCCN2C)cc1	/	4%	-6%	5%	11%	7.1µM*
CCOC(=O)CSc1nc2ccccc2n1C(=O)OCC	-5%	10%	-5%	27%	27%	6%
COc1ccc2nc(NNC(=O)COc3ccccc3)sc2c1	/	-4%	?	-101%	4%	20µM*
Cc1ccc(NC(=O)CSCCc2ccccn2)nc1	-10%	0%	4%	3%	-4%	-1%
COc1ccc(CCNC2CC(=O)N(N(C)C)C2=O)cc1OC (centres undefined)	/	9%	12%	6%[10 µM]	4%[9.22 µM]	-15%
O=C(CN1CCN(Cc2ccccc2)CC1)Nc1ccccc1-c1ccccc1	/	-6%	-1%	-6%[10 µM]	1%[9.22 µM]	11µM*
O=C(O)/C=C/C(=O)Nc1ccc(NC(=O)c2ccccc2)c(Cl)c1	/	5%	-3%	-33%	17%	2.2µM*
